Structures are written as SMILES. Inconclusive results are not listed. Entries that show only a call come without a potency. Activity calls are given as the source filed them. Unless noted, calls follow the shape of the dose curve; as a rule, active = well fitted curve in the direction sought with a large enough effect in the repeat runs; inconclusive = weak or mixed curves; inactive = no such curve, though single readings can be large; an effect the other way counts as inactive or inconclusive.

Sequence of Aromatase (Homo sapiens) (P11511 whole entry, looked up): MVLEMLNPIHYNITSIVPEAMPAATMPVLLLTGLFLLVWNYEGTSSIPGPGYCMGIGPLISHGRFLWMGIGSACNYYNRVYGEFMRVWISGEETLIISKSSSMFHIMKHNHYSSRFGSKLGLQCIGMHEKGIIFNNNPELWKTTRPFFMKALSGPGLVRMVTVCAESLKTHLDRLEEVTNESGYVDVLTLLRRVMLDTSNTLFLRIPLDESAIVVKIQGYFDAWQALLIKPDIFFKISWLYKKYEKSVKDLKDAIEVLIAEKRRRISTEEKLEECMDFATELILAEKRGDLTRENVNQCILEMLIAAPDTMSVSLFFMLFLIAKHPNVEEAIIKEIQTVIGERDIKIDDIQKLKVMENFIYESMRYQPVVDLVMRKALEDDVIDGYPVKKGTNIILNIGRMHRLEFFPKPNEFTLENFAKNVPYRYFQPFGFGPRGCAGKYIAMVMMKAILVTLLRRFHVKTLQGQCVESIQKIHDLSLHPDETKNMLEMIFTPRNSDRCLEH

System in the first experiment: not listed separately
The experiment in a line: qHTS assay to identify small molecule antagonists of the estrogen receptor alpha (ER-alpha) signaling pathway using the BG1 cell line (AID 743080; calls by dose curve;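 also: BG1 cells stimulated with 17beta-estradiol alongside compound; nearly all actives have a fitted effect of over 25% in size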). The settings on record: BG1Luc4E2 ERE-luciferase antagonist mode, luminescence; series mostly up to 70.3 µM. A digest of the protocol: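 Seeding, 24 h rest, compound transfer from DMSO, 17beta-estradiol addition, 21.5 h incubation, CellTiter-Fluor (30 min, 37 C), then ONE-Glo (30 min, room temperature): this sequence was run on BG1-Luc-4E2 reporter cells.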
In general terms: qHTS replaces the single test concentration by a dilution series.
On to `CCOC(=O)NC(O)C(Cl)(Cl)Cl` (centres undefined), for which the Potency result was “inactive”.
The same measure, in the same setting: as for `O=C(O)C(F)(F)C(F)(F)C(F)(F)C(F)(F)C(F)(F)C(F)(F)C(F)(F)C(F)(F)F`, the entry is “inactive”; as for `COC(=O)Cc1ccccc1`, “inactive”; as for `C=CC(=O)OCC`, “inactive”.
As for `CC(Oc1cc(Cl)c(Cl)cc1Cl)C(=O)O` (centres undefined), the Potency result is “inactive”.
`C=CCN1C[C@H](C)N([C@H](c2ccc(C(=O)N(CC)CC)cc2)c2cccc(OC)c2)C[C@H]1C`: the Potency result was “inactive”.
For the molecule `C[N+]1(CCF)[C@@H]2CC[C@H]1CC(OC(=O)C(O)(c1ccccc1)c1ccccc1)C2` (some centres undefined), the Potency entry is “inactive”.
Same read-out and setting: as for `CC(C)C1(C)N=C(c2ncccc2C(=O)O)NC1=O` (centres undefined), the entry is “inactive”; as for `CCOC(=O)c1cncn1C(C)c1ccccc1` (centres undefined), “inactive”; as for `NC(=S)c1c(Cl)cccc1Cl`, “inactive”.
As to `C[C@H](N)[C@H](O)c1ccc(O)c(O)c1`, the Potency entry is “inactive”.
For the molecule `N#CC(C#N)=Cc1ccc(O)c(O)c1`, the Potency result was “inactive”.
In the case of `CCCCCCCCCCCCCCCl`, the Potency result is “inactive”.
The same measure, in the same setting: next, `CCCN(CCC)C(=O)Cc1c(-c2ccc(Cl)cc2)nc2ccc(Cl)cn12`: “inactive”; `O=C(NC(=O)c1cc(F)c(F)cc1Cl)Nc1cc(F)ccc1N1CCC(C(=O)O)CC1`: “inactive”.

System in another experiment: not listed separately
The experiment in a line: qHTS assay to identify small molecule antagonists of the estrogen receptor alpha (ER-alpha) signaling pathway using the BG1 cell line - cell viability counter screen (AID 743081).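 Also: compound given together with 17beta-estradiol as the ER stimulus; nearly all actives have a fitted effect of over 45% in size.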 Conditions: BG1Luc4E2 viability, CellTiter-Fluor, 22 h; series mostly up to 70.3 µM.
In the case of `CCOC(=O)NC(O)C(Cl)(Cl)Cl` (centres undefined), the Potency result was “inactive”.
On the same count and under the same terms, next, `O=C(O)C(F)(F)C(F)(F)C(F)(F)C(F)(F)C(F)(F)C(F)(F)C(F)(F)C(F)(F)F`: “inactive”.
Take `CC(Cc1ccccc1)NCc1ccccc1Cl` (centres undefined): the Potency entry is “inactive”.
Same read-out and setting: next, `O=S(=O)(Cl)Cl`: “inactive”; `COC(=O)Cc1ccccc1`: “inactive”.
The same measure, in the same setting: next, `C=CC(=O)OCC`: “inactive”; `CC(Oc1cc(Cl)c(Cl)cc1Cl)C(=O)O` (centres undefined): “inactive”.
Same read-out and setting: as for `CC(Oc1cccc(Cl)c1)C(=O)O` (centres undefined), the entry is “inactive”; as for `CCOP(=O)(SC(C)CC)N1CCSC1=O` (centres undefined), “inactive”; as for `CCC(C)(C)O`, “inactive”.
On to `CC1(C)CC(=O)CC(C)(C)N1[O]`, for which the Potency entry was “inactive”.
The same measure, in the same setting: next, `CC(Cl)C(=O)O` (centres undefined): “inactive”.
Still for that read-out and setting: next, `C=CCN1C[C@H](C)N([C@H](c2ccc(C(=O)N(CC)CC)cc2)c2cccc(OC)c2)C[C@H]1C`: “inactive”.
The same measure, in the same setting: as for `CC(=O)NNc1ccccc1`, the entry is “inactive”; as for `C[N+]1(CCF)[C@@H]2CC[C@H]1CC(OC(=O)C(O)(c1ccccc1)c1ccccc1)C2` (some centres undefined), “inactive”.
Take `CC(C)C1(C)N=C(c2ncccc2C(=O)O)NC1=O` (centres undefined): the Potency result was “inactive”.
Same read-out and setting: next, `CCOC(=O)c1cncn1C(C)c1ccccc1` (centres undefined): “inactive”; `NC(=S)c1c(Cl)cccc1Cl`: “inactive”; `O=S(=O)(c1ccccc1)c1ccccc1`: “inactive”.
On the same count and under the same terms, as for `CCOc1cccc(C2(N3CCN(c4ccccc4)CC3)CCC(C)CC2)c1` (centres undefined), the entry is “inactive”; as for `N#CC(C#N)=Cc1ccc(O)c(O)c1`, “inactive”.
Still for that read-out and setting: as for `C=CC(C)(CCC=C(C)C)OC(=O)c1ccccc1N` (centres undefined), the entry is “inactive”; as for `CCCCCCCCCCCCCCCl`, “inactive”; as for `CN1C(=O)CN=C(c2ccccc2)c2cc([N+](=O)[O-])ccc21`, “inactive”.
Take `NCCc1cc(O)c(O)cc1O`: the Potency entry was “inactive”.
Take `CCCN(CCC)C(=O)Cc1c(-c2ccc(Cl)cc2)nc2ccc(Cl)cn12`: the Potency entry is “inactive”.
As for `O=C(NC(=O)c1cc(F)c(F)cc1Cl)Nc1cc(F)ccc1N1CCC(C(=O)O)CC1`, the Potency result is “inactive”.
Still for that read-out and setting: as for `Cc1nc(N(C)C)nc(OC(=O)N(C)C)c1C`, the entry is “inactive”.

The next experiment has as its target Aromatase (Homo sapiens) (UniProt P11511). The experiment can be described thus: qHTS assay to identify aromatase inhibitors (AID 743083). Also: nearly all actives have a fitted effect of over 55% in size. Conditions: MCF-7 aro ERE, testosterone-driven ERE luciferase, 24 h; series mostly up to 70.3 µM.
Turning to `CCOC(=O)NC(O)C(Cl)(Cl)Cl` (centres undefined), the Potency entry was “inactive”.
In the case of `O=C(O)C(F)(F)C(F)(F)C(F)(F)C(F)(F)C(F)(F)C(F)(F)C(F)(F)C(F)(F)F`, the Potency result was “inactive”.
For the molecule `CC(Cc1ccccc1)NCc1ccccc1Cl` (centres undefined), the Potency result is “inactive”.
On the same count and under the same terms, as for `O=S(=O)(Cl)Cl`, the entry is “inactive”; as for `O=C(N/N=C/c1ccc([N+](=O)[O-])o1)c1cc([N+](=O)[O-])cc([N+](=O)[O-])c1O`, “inactive”.
Still for that read-out and setting: as for `COC(=O)Cc1ccccc1`, the entry is “inactive”; as for `C=CC(=O)OCC`, “inactive”; as for `CC(Oc1cc(Cl)c(Cl)cc1Cl)C(=O)O` (centres undefined), “inactive”.
On the same count and under the same terms, next, `CC(Oc1cccc(Cl)c1)C(=O)O` (centres undefined): “inactive”.
As to `CCOP(=O)(SC(C)CC)N1CCSC1=O` (centres undefined), the Potency result is “inactive”.
On the same count and under the same terms, as for `CCC(C)(C)O`, the entry is “inactive”.
Regarding `CC1(C)CC(=O)CC(C)(C)N1[O]`, the Potency entry was “inactive”.
The same measure, in the same setting: next, `CC(Cl)C(=O)O` (centres undefined): “inactive”.
With `C=CCN1C[C@H](C)N([C@H](c2ccc(C(=O)N(CC)CC)cc2)c2cccc(OC)c2)C[C@H]1C`, the Potency result is “inactive”.
On the same count and under the same terms, next, `CC(=O)NNc1ccccc1`: “inactive”.
As to `C[N+]1(CCF)[C@@H]2CC[C@H]1CC(OC(=O)C(O)(c1ccccc1)c1ccccc1)C2` (some centres undefined), the Potency entry was “inactive”.
On the same count and under the same terms, as for `CC(C)C1(C)N=C(c2ncccc2C(=O)O)NC1=O` (centres undefined), the entry is “inactive”.
On to `CCOC(=O)c1cncn1C(C)c1ccccc1` (centres undefined), for which the Potency entry is “inactive”.
On to `NC(=S)c1c(Cl)cccc1Cl`, for which the Potency entry was “inactive”.
The same measure, in the same setting: as for `O=S(=O)(c1ccccc1)c1ccccc1`, the entry is “inactive”.
Take `CC(C)(C)NCC(O)c1cc(Cl)c(N)c(C(F)(F)F)c1` (centres undefined): the Potency entry was “inactive”.
Still for that read-out and setting: as for `CCOc1cccc(C2(N3CCN(c4ccccc4)CC3)CCC(C)CC2)c1` (centres undefined), the entry is “inactive”; as for `C[C@H](N)[C@H](O)c1ccc(O)c(O)c1`, “inactive”; as for `N#CC(C#N)=Cc1ccc(O)c(O)c1`, “inactive”.
Still for that read-out and setting: next, `C=CC(C)(CCC=C(C)C)OC(=O)c1ccccc1N` (centres undefined): “inactive”.
Same read-out and setting: as for `CCCCCCCCCCCCCCCl`, the entry is “inactive”.
For the molecule `CN1C(=O)CN=C(c2ccccc2)c2cc([N+](=O)[O-])ccc21`, the Potency result is “inactive”.
The same measure, in the same setting: next, `NCCc1cc(O)c(O)cc1O`: “inactive”.
Same read-out and setting: as for `CCCN(CCC)C(=O)Cc1c(-c2ccc(Cl)cc2)nc2ccc(Cl)cn12`, the entry is “inactive”; as for `O=C(NC(=O)c1cc(F)c(F)cc1Cl)Nc1cc(F)ccc1N1CCC(C(=O)O)CC1`, “inactive”.
`Cc1nc(N(C)C)nc(OC(=O)N(C)C)c1C`: the Potency result was “inactive”.

(Values after PubChem BioAssay (Tox21).)
